Screening results as filed in PubChem BioAssay.
ROS inducer – raises reactive oxygen species in U2OS cancer cells | U2OS ROS induction, H2DCF-DA fluorescence | ROS induction (% of piperlongumine), % at 10 µM | hit rate 2% among 46,000 | AID 624156; in the data active = ROS induction above about 79%, passing the limit was not always enough; inconclusive = no clear call, values can overlap the other calls
NOMO-1 viab – STK33 inhibitor candidate reducing NOMO-1 cell viability; NOMO-1 AML viability, CellTiter-Glo luminescence, 72 h; inhibition, % (test concentration not listed); hit rate 7.5% among 37,000; in the data active = inhibition above about 80%; inconclusive = no clear call, values can overlap the other calls
A number is an active result; - = inactive; ? = inconclusive; . = no result given. Many of the other results were omitted from the sample, so hits are more common in it than they were.

SMILES | ROS inducer | NOMO-1 viab
C[C@@H]1CN([C@H](C)CO)C(=O)CCCn2nncc2CO[C@@H]1CN(C)Cc1cccc(C(=O)O)c1 | - | .
COC(=O)c1ccccc1NC(=O)CSc1nnnn1-c1ccccc1OC | - | -
CN1C(=O)C(O)(CC(=O)c2ccccc2)c2ccccc21 (stereo not drawn) | - | .
O=c1oc(-c2cccc(Cl)c2)nc2c1cnn2-c1ccccc1 | - | 115
CNC[C@@H]1Oc2ccc(NC(=O)Nc3cccc4ccccc34)cc2C(=O)N([C@@H](C)CO)C[C@H]1C | - | -
Cc1ccc(C)c(N2C(=O)CC3CS(=O)(=O)CC32)c1 (stereo not drawn) | - | .
C[C@@H]1CN([C@H](C)CO)C(=O)c2cccc(NC(=O)c3ccncc3)c2O[C@H]1CN(C)Cc1ccc(Oc2ccccc2)cc1 | - | 91
C[C@@H]1CN([C@H](C)CO)C(=O)c2cccc(NC(=O)c3nc4ccccc4s3)c2O[C@H]1CN(C)Cc1ccc(-c2ccccc2)cc1 | - | -
CC(C)N(Cc1nc(-c2ccc(Cl)cc2)no1)S(=O)(=O)c1ccc2ccccc2c1 | - | -
COc1ccc(S(=O)(=O)N(C)C[C@H]2Oc3ccc(NC(=O)Nc4ccc(C(F)(F)F)cc4)cc3C(=O)N([C@H](C)CO)C[C@H]2C)cc1 | - | 88
C[C@H](CO)N1C[C@H](C)[C@H](CN(C)Cc2ccccc2)Oc2ccc(NC(=O)Nc3ccccc3)cc2C1=O | - | -
O=C(CSc1nc(N2CCCCC2)nc(N2CCCCC2)n1)Nc1ccc([N+](=O)[O-])cc1 | . | -
C[C@H]1CN([C@@H](C)CO)C(=O)c2cccc(NC(=O)Nc3ccc(C(F)(F)F)cc3)c2O[C@H]1CN(C)S(=O)(=O)c1cccs1 | - | 90.5
Cc1ccc(S(=O)(=O)N(C)C[C@@H]2Oc3c(NS(=O)(=O)c4ccc(F)cc4)cccc3C(=O)N([C@@H](C)CO)C[C@@H]2C)cc1 | - | -
Cn1c(SCC(=O)Nc2ccccc2F)nnc1-c1ccc(Br)cc1 | - | -
COc1ccc(C(=O)CSc2nc3c([nH]2)c(=O)n(C)c(=O)n3C)cc1 | - | .
O=C(CC(C(=O)N1CCc2ccccc21)C(=O)N1CCc2ccccc21)c1ccccc1 | - | -
Cc1ccc(S(=O)(=O)Nc2ccc3c(c2)CC(=O)N([C@H](C)CO)C[C@@H](C)[C@@H](CN(C)Cc2ccc(-c4ccccc4)cc2)O3)cc1 | - | -
COc1ccc(S(=O)(=O)Nc2cccc3c2O[C@H](CN(C)Cc2ccc(C(=O)Nc4ccccc4N)cc2)[C@@H](C)CN([C@@H](C)CO)C3=O)cc1 | - | 129
CCN(CC)c1c(C#N)c(SCC(=O)c2cccs2)cc2c1CCCC2 | 91.7 | -
C[C@H]1CN([C@@H](C)CO)C(=O)c2cccc(NC(=O)C3CC3)c2O[C@H]1CN(C)Cc1ccc(Oc2ccccc2)cc1 | - | -
C[C@H]1CN([C@@H](C)CO)C(=O)Cc2cc(NC(=O)C3CCCCC3)ccc2O[C@H]1CN(C)Cc1ccc(Oc2ccccc2)cc1 | - | -
COc1cccc(NC(=O)CCc2nc(-c3ccc(OC)c(OC)c3)no2)c1 | - | -
C[C@@H]1CN([C@@H](C)CO)C(=O)c2cc(NC(=O)Nc3ccc(F)cc3)ccc2O[C@H]1CN(C)Cc1ccc(-c2ccccc2)cc1 | - | 128.3
C[C@@H]1CN([C@H](C)CO)C(=O)c2cccc(NS(=O)(=O)c3cccs3)c2O[C@@H]1CN(C)Cc1ccc(C(=O)Nc2ccccc2N)cc1 | - | 138
SMILES | ROS inducer | NOMO-1 viab
COc1cccc2cc(C(=O)NCc3ccccn3)c(=O)oc12 | - | -
COc1ccc(S(=O)(=O)Nc2cc(C)cc(C)c2)cc1 | - | 96
C[C@H]1CN([C@@H](C)CO)C(=O)c2cccc(NC(=O)NC3CCCCC3)c2O[C@@H]1CN(C)Cc1ccncc1 | - | -
O=S(=O)(Nc1ccccc1N1CCOCC1)c1ccc(-c2ccccn2)s1 | - | .
C[C@@H]1CN([C@@H](C)CO)C(=O)Cc2cc(NC(=O)Nc3ccc(C(F)(F)F)cc3)ccc2O[C@@H]1CN(C)S(=O)(=O)c1ccc(Cl)cc1 | - | 104
CCc1ccc2nc(N3CCC(C(=O)NC4CCCCC4)CC3)sc2c1 | - | .
C[C@@H]1CN([C@@H](C)CO)C(=O)c2cccc(NS(=O)(=O)c3ccc(Cl)cc3)c2O[C@H]1CN(C)S(=O)(=O)c1ccc(F)cc1 | - | -
CCc1ccc(-n2c(SCC(=O)c3ccc(Cl)cc3)nnc2-c2ccncc2)cc1 | - | -
Cc1noc(C)c1NC(=O)Nc1ccc2c(c1)CC(=O)N([C@@H](C)CO)C[C@H](C)[C@H](CN(C)C(=O)Nc1ccc3c(c1)OCO3)O2 | - | -
COc1ccc(NC(=O)N(C)C[C@@H]2Oc3c(NS(=O)(=O)c4cccs4)cccc3C(=O)N([C@H](C)CO)C[C@H]2C)cc1 | - | -
Cc1ccc2nc(-c3ccncc3)cc(C(=O)NC(C)c3cnn(C)c3C)c2c1 (stereo not drawn) | - | -
COC(=O)C1=CO[C@@H](O[C@@H]2O[C@H](CO)[C@@H](O)[C@H](O)[C@H]2O)[C@@H]2[C@@](C)(O)[C@@H](OC(=O)/C=C/c3ccc(O)cc3)C[C@]12O | - | -
C[C@H](CO)N1C[C@H](C)[C@@H](CN(C)Cc2ccc(Cl)c(Cl)c2)Oc2ccc(NC(=O)Nc3cccc4ccccc34)cc2C1=O | - | 112
C=C1CC[C@@H]2[C@](C)(CO)[C@H](O)CC[C@@]2(C)[C@@H]1CC(O)C1=CCOC1=O (stereo partly drawn) | - | 105.7
COc1ccc2c(c1)CCC1C2CC[C@@]2(C)C1CC[C@@H]2O (stereo partly drawn) | - | -
Cc1ccc(S(=O)(=O)Nc2ccc3c(c2)CC(=O)N([C@@H](C)CO)C[C@H](C)[C@H](CN(C)C(=O)Nc2ccccc2)O3)cc1 | - | -
C[C@H](CO)N1C[C@H](C)[C@H](CN(C)C(=O)Nc2ccc(C(F)(F)F)cc2)Oc2c(NC(=O)c3nc4ccccc4s3)cccc2C1=O | - | 103.6
Cc1noc(C)c1NC(=O)Nc1ccc2c(c1)CC(=O)N([C@@H](C)CO)C[C@@H](C)[C@@H](CN(C)S(=O)(=O)c1c(C)noc1C)O2 | 85.2 | -
C[C@H]1CN([C@@H](C)CO)C(=O)Cc2cc(NC(=O)CCCCCC(=O)Nc3ccccc3N)ccc2O[C@H]1CN(C)C(=O)NC1CCCCC1 | - | -
O=C(C(Cc1ccccc1Cl)C(=O)N1CCc2ccccc21)N1CCc2ccccc21 | 140.6 | -
O=c1c2c3c(sc2nc(SCc2nc4ccccc4[nH]2)n1-c1ccccc1)CCC3 | - | -
CCc1ccc(N=Cc2c(O)n(-c3ccccc3)c(=O)c3ccccc23)cc1 | - | 120.0
CC(C)(C)c1ccc(C(=O)N2CCC(c3nc(-c4ccc(Cl)cc4)no3)CC2)cc1 | - | .
C[C@@H]1CN([C@@H](C)CO)C(=O)Cc2cc(NC(=O)Nc3ccc(C(F)(F)F)cc3)ccc2O[C@@H]1CN(C)C(=O)Nc1ccc(C(F)(F)F)cc1 | - | 114
C[C@H](CO)N1C[C@H](C)[C@@H](CN(C)Cc2ccc(C(=O)Nc3ccccc3N)cc2)Oc2c(NC(=O)Nc3ccccc3)cccc2C1=O | - | 127
O=C(CCCCC(=O)NN=C1CCCCCCC1)NO | - | .
C[C@@H]1CN([C@H](C)CO)C(=O)Cc2cc(NC(=O)CCC(F)(F)F)ccc2O[C@@H]1CN(C)C(=O)Nc1cccc2ccccc12 | - | -
Cc1ccc(S(=O)(=O)NCc2csc(-c3ccccc3)n2)c(C)c1 | - | .
CC(C)(C)OC(=O)Nc1cccc(/C=N/NC(=O)c2cccc(C(=O)NO)c2)c1 | - | .
COc1ccc(S(=O)(=O)N(C)C[C@@H]2Oc3c(NC(=O)c4cc(C)nn4C)cccc3C(=O)N([C@H](C)CO)C[C@H]2C)cc1 | - | -
